Our source for the growth values is the supplement of paper PMC9262897, “Low-cost anti-mycobacterial drug discovery using engineered E. coli” (Nature Communications, 2022).

The test system of the experiment is E. coli TESEC Mtb Alr. Briefly: growth (OD600 after 10 h); higher = more growth (less inhibition). Particulars: compound 0.1 mM. Here is the method: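 TESEC Mtb Alr E. coli, or the Alr+ wild-type control, in 384-well plates with Prestwick library compounds at 0.1 mM and 1% DMSO, across arabinose induction levels of 1E3 to 1E7 nM. Growth is read as OD600 after 10 h at 37 °C in triplicate biological replicates.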

Setting [1] is: arabinose 1000 nM, raw OD600 reference: median of DMSO wells 0.294, cell-free background 0.041.
Where [2] appears, read: arabinose 10000 nM, raw OD600 reference: median of DMSO wells 0.264, cell-free background 0.041.
[3] abbreviates: arabinose 100000 nM, raw OD600 reference: median of DMSO wells 0.201, cell-free background 0.041.
[4] abbreviates: arabinose 1000000 nM, raw OD600 reference: median of DMSO wells 0.193, cell-free background 0.041.
[5] abbreviates: arabinose 10000000 nM, raw OD600 reference: median of DMSO wells 0.146, cell-free background 0.041.

Molecules are shown by their SMILES. Counter-ions that a name gives are not always drawn. ± gives the standard deviation of the averaged measurements.

As for `C#C[C@]1(O)CC[C@H]2[C@@H]3CCc4cc(O)ccc4[C@H]3CC[C@@]21C` [Ethinylestradiol], the growth came out at 0.0489 ± 0.0023 under setting [1]; 0.0421 ± 0.00055 under setting [2]; 0.0506 ± 0.0016 under setting [3]; 0.0444 ± 0.00061 under setting [4]; 0.05593 ± 0.00015 under setting [5].
In the same order, the values of `COc1cc([C@@H]2c3cc4c(cc3[C@@H](O[C@@H]3O[C@@H]5CO[C@@H](C)O[C@H]5[C@H](O)[C@H]3O)[C@H]3COC(=O)[C@H]23)OCO4)cc(OC)c1O` [Etoposide] are 0.0527 ± 0.0019, 0.04273 ± 0.00025, 0.0604 ± 0.0031, 0.0501 ± 0.00056 and 0.1106 ± 0.0011.
For the molecule `NC(=O)c1cccnc1` [Nicotinamide], the growth runs as follows: under setting [1], 0.335 ± 0.0062; under setting [2], 0.302 ± 0.0031; under setting [3], 0.263 ± 0.014; under setting [4], 0.238 ± 0.014; under setting [5], 0.155 ± 0.0058.
Take `CCN(CC)CCOC(=O)C1(C2CCCCC2)CCCCC1` [Dicyclomine hydrochloride]: the growth was 0.115 ± 0.063 under setting [1]; 0.195 ± 0.0043 under setting [2]; 0.157 ± 0.016 under setting [3]; 0.06453 ± 0.00058 under setting [4]; 0.103 ± 0.0024 under setting [5].
Consider `Cc1c(Nc2ncccc2C(=O)O)cccc1C(F)(F)F` [Flunixin meglumine], for which the growth by setting is: under setting [1], 0.084 ± 0.007; under setting [2], 0.0857 ± 0.0019; under setting [3], 0.163 ± 0.005; under setting [4], 0.082 ± 0.0026; under setting [5], 0.127 ± 0.0028.
Consider `c1ccc(C2CN3CCSC3=N2)cc1` (stereo not given) [Tetramisole hydrochloride], for which the growth under setting [1] was found to be 0.303 ± 0.011; the growth under setting [2] worked out at 0.259 ± 0.0099; the growth under setting [3] is 0.242 ± 0.045; the growth under setting [4] came to 0.176 ± 0.0046; the growth under setting [5] worked out at 0.16 ± 0.0039.
`CN(C)CCCN1c2ccccc2CCc2ccccc21` [Imipramine hydrochloride]: the growth by setting is: under setting [1], 0.242 ± 0.018; under setting [2], 0.285 ± 0.013; under setting [3], 0.212 ± 0.014; under setting [4], 0.133 ± 0.0058; under setting [5], 0.175 ± 0.011.
In turn, `O=C1CN(/N=C/c2ccc([N+](=O)[O-])o2)C(=O)N1` [Nitrofurantoin] showed a growth under setting [1] of 0.181 ± 0.0058; a growth under setting [2] of 0.0822 ± 0.0037; a growth under setting [3] of 0.04437 ± 0.00021; a growth under setting [4] of 0.0737 ± 0.0054; a growth under setting [5] of 0.0451 ± 0.00093.
